Screening results: PubChem, several laboratories
An excerpt weighted towards active compounds, which were near 4% of everything screened.
ADAM17 inh: inhibits human ADAM17 | P78536 | recombinant ADAM17, EDANS/DABCYL FRET peptide cleavage | inhibition, % at 6.95 µM | 370,000 compounds, 0.83% hits | AID 720648;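 active means inhibition above the mean of compounds lying between control limits plus 3 SD, set per campaign, cut at about 8.5% in these data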;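 further: 0% = DMSO-only wells as the low control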
Target sequence (P78536 215-824 limits assumed): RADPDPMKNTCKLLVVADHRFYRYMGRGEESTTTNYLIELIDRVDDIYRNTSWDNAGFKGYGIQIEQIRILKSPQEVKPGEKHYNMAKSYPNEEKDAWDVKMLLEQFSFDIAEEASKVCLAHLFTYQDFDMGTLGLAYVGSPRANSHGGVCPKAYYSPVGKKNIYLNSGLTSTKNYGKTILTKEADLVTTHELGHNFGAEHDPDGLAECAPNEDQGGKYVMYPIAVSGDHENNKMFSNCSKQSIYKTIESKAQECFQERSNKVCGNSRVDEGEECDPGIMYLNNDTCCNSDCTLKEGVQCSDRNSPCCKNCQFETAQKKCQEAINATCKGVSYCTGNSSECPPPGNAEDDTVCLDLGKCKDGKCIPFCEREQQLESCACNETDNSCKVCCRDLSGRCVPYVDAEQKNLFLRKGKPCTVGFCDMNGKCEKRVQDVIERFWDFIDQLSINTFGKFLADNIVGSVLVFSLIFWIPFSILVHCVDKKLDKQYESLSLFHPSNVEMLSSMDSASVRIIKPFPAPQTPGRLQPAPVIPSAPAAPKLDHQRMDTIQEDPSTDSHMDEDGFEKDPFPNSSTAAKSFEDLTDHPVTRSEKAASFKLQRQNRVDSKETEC
aDG glyco act: alpha-DG glycosylation activation. 360,000 compounds, 0.22% hits. Pro5-aDG cells, alpha-DG glycosylation AlphaScreen (IIH6); 0% Pro5, 100% B10-LARGE cell signal. activation, % at 10 µM. AID 624168;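 active means activation of at least 8% versus controls, or a plate z-score of at least 8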;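 further: Pro5 are CHO cells carrying HIG-tagged alpha-DG that lacks glycosylation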
FAS-TE inh: FAS thioesterase (human) inhibition | inhibition, % at 15 µM | 360,000 compounds, 0.67% hits | P49327 | recombinant FAS-TE, OMFH fluorogenic substrate, fluorescence endpoint;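 active means compounds whose normalised, plate-corrected inhibition of enzyme fluorescence in the single-dose primary screen is 50% or more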;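 further: 0% = DMSO with enzyme and 100% = substrate without enzyme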
GRIN3A LBD mod: NR3A (human) ligand-binding domain modulation; Tm shift relative to glycine control, % at 25 µM; 340,000 compounds, 2.5% hits; NR3A LBD differential scanning fluorimetry, Tm shift; 0% = protein alone, 100% = glycine-bound protein; AID 1259313;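 active means melting temperature shift of at least 10% of the positive control shift, at one fixed dose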
ADAM10 inh: inhibits human ADAM10 | O14672 | inhibition, % at 7 µM | recombinant ADAM10, EDANS/DABCYL FRET peptide cleavage, 3 h | 370,000 compounds, 0.62% hits;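 active means inhibition above a per-campaign cutoff equal to the mean of compounds falling between control-based bounds plus 3 SD, cut at about 20% in these data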;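 further: 0% = DMSO wells while the 100% control is not disclosed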
FAS-TE conf: FAS thioesterase (human) inhibition, confirmation; shares compounds with FAS-TE inh; recombinant FAS-TE, OMFH fluorogenic substrate, fluorescence; inhibition, % at 15 µM; 2,300 compounds, 45% hits; AID 624325;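 active means compounds inhibiting the enzyme by at least 50% at 15 µM in any one of the replicates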;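 further: 0% = enzyme with DMSO only and 100% = wells lacking enzyme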
* marks the source's active call; other numbers are inactive results; / = no result shown.

SMILES | ADAM17 inh | aDG glyco act | FAS-TE inh | GRIN3A LBD mod | ADAM10 inh | FAS-TE conf
CCOc1cc(NC(=O)CC(C)C)c(OCC)cc1NC(=O)CCn1nnc2ccccc21 | -4 | 0 | -10 | 0 | -2 | /
CCOC(=O)C1=C(CC)Nc2ccccc2N=C1NC(=O)c1ccc(C)c(S(=O)(=O)N2CCOCC2)c1 | -1 | 0 | 9 | 5 | 10 | /
O=c1[nH]c(C2CCCN(S(=O)(=O)c3cccc(Cl)c3)C2)nc2c1nnn2Cc1ccc2c(c1)OCCO2 (configuration not stated) | -1 | 0 | 54* | -4 | 5 | 16
O=C(Nc1ccc(S(=O)(=O)N2CCOCC2)cc1)c1ccccc1 | / | 0 | -1 | 7 | / | /
CCOC1=C2[C@H](c3ccc(Cl)cc3)N(S(=O)(=O)c3ccc(C)cc3)C[C@H]2n2c(=O)n(-c3ccccc3)c(=O)n2C1 | -4 | 0 | 56* | / | -3 | 13
O=C(/C=C/c1cccs1)N1CCC2(CC1)Oc1ccc(Cl)cc1C(=O)C21CC(c2ccc(Cl)cc2)=NO1 (configuration not stated) | 3 | -1 | 50* | 1 | 10 | 12
CCCCCN(CCCCC)C(=O)C(CCC(=O)O)NC(=O)c1ccc(Cl)c(Cl)c1 (configuration not stated) | -3 | 0 | 72* | 1 | 0 | 74*
CS(=O)(=O)N(CC(=O)N/N=C/c1cc([N+](=O)[O-])ccc1Cl)c1ccccc1 | -5 | 0 | 20 | 1 | -10 | /
COC(=O)c1ccccc1NC(=S)NC(NC(=O)c1ccco1)C(Cl)(Cl)Cl (configuration not stated) | / | 0 | 50* | -18 | / | 42
S=C(NCCC(c1ccccc1)c1ccccc1)Nc1ccccc1Cl | 8 | 0 | 20 | -3 | 20 | /
Cc1cc(=O)oc2cc(OCc3ccc(S(=O)(=O)N4CCOCC4)cc3)ccc12 | -17 | 0 | 67* | 18* | -39 | 14
CCCCn1c(CN2CCN(c3ccccc3)CC2)nc2c1c(=O)n(C)c(=O)n2C | / | 0 | 50* | -1 | / | 50*
CC(C)Oc1ccc(C(=O)Nc2ccc(N3CCCC3)cc2)cc1 | / | 1 | -1 | -1 | / | /
CC(C)(C)C(=O)Nc1nc(C2CCCN2S(=O)(=O)c2ccc(Cl)cc2)cs1 (configuration not stated) | -1 | 3 | 55* | -1 | 5 | 65*
CC1CC(C)(C)CC2(C1)NC(=O)N(CC(=O)Nc1cc(C(F)(F)F)ccc1N1CCCCC1)C2=O (configuration not stated) | 1 | 0 | 60* | -1 | -9 | 4
COCC1CCCCN1C(=O)c1cccc(OC2CCN(S(C)(=O)=O)CC2)c1 (configuration not stated) | 1 | 0 | -4 | -1 | 0 | /
COc1ccc(CN2[C@@H](CC(C)=O)c3ccc(/C=C/C(C)=O)cc3S2(=O)=O)cc1 | -3 | 0 | -10 | 0 | -2 | /
Cc1ccccc1C(=O)OCC(=O)N(C)c1c(N)n(Cc2ccccc2)c(=O)[nH]c1=O | -3 | 0 | 4 | 2 | -4 | /
COC(=O)c1cc(NC(=S)NCc2ccc(Cl)cc2)cc(C(=O)OC)c1 | 7 | 0 | 51* | 25* | 2 | 36
O=C(c1ccc(Cl)cc1)[C@@H]1[C@@H]2C(=O)N(c3ccc(Cl)cc3)C(=O)[C@@H]2C2c3ccccc3C=NN21 (some centres not stated) | -1 | 0 | 69* | 0 | 1 | 10
COc1cc2[nH]c(=O)n(CCC(=O)N3CCN(Cc4ccc5c(c4)OCO5)CC3)c(=O)c2cc1OC | -9 | 0 | 2 | 1 | -18 | /
O=C(CC1C[C@H](C(=O)N2CCCCC2)[C@@]2(CCc3ccccc3)c3[nH]c4ccccc4c3CCN2C1=O)NCc1cccc(C(F)(F)F)c1 (some centres not stated) | -3 | 0 | 54* | 4 | -14 | 29
O=C(Nc1ccccc1)c1ccc(S(=O)(=O)N2CCCC2)cc1 | -5 | 0 | -8 | 1 | 4 | /
COc1ccc2c(c1)C(=O)N1[C@H]3c4cc(OC)ccc4OC[C@@H]3[C@H](c3ccccc3)[C@]1(C)C(=O)N2 | 7 | 0 | 72* | -1 | 16 | 28
